JMJD2E inh – JMJD2E (human) inhibition; B2RXH2; JMJD2E catalytic domain, FDH-coupled NADH fluorescence (FDH is formaldehyde dehydrogenase); Potency, µM (highest dose often 57.1 µM), for the others: top-dose activity change, negative = inhibition, hits mostly inhibitors; 230,000 compounds, 1.6% hits; active = well fitted inhibition curve with a large enough effect, not every such curve was filed as active; inconclusive = small, poorly fitted or top-dose-only effect, or another doubt; inactive = no such curve, though single readings can be large or run the other way;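 also: potency is read from the fitted curve at half-maximal effect; 0% = wells with enzyme and -100% = buffer wells without enzyme; nearly all actives have a fitted effect of over 50% in size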
Target sequence (B2RXH2 1-337 limits assumed): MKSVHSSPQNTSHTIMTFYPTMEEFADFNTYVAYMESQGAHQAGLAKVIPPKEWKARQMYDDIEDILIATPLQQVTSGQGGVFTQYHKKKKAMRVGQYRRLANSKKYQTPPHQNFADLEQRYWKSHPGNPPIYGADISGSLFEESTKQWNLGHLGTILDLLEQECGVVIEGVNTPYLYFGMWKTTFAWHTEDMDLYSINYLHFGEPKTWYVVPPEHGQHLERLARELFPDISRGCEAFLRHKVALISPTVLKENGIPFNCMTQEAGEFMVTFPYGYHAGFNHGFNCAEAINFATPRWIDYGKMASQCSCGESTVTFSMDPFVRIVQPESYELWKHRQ
HttQ103 aggreg – mutant huntingtin aggregation inhibition. PC12 HttQ103-GFP aggregates, Acumen cytometry, 40 h. Potency, µM (highest dose often 46.1 µM), inactives show at the top dose activity change, negative = inhibition, usual class: inhibitors. 220,000 compounds, 1.1% hits. AID 1688; also: potency is read from the fitted curve at half-maximal effect; % is scaled to controls: 0 for no effect and ±100 for the full control effect; nearly all actives have a fitted effect of over 60% in size
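Huntingtin Q103 exon 1–GFP aggregates in induced PC12 cells (100 nM tebufenozide) were quantified by cytometry from lysates, with compounds dosed in titration.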
ALDH1A1 block – ALDH1A1 (human) enzyme inhibition. P00352. Potency, µM (series often up to 75.3 µM), for the others: top-dose activity, negative = inhibition, most hits filed as inhibitors. Purified ALDH1A1, NADH fluorescence, propionaldehyde substrate. 220,000 compounds, 7.3% hits; active = well fitted inhibition curve with a large enough effect, not every such curve was filed as active; inconclusive = small, poorly fitted or top-dose-only effect, or another doubt; inactive = no such curve, though single readings can be large or run the other way;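 also: potency is read from the fitted curve at half-maximal effect; plate controls were no enzyme wells and a reference inhibitor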
HPGD block – blocks human HPGD enzyme activity; P15428; purified HPGD, NADH fluorescence kinetic, PGE2 substrate; Potency, µM, for the others: at the highest dose activity change, negative = inhibition, most hits filed as inhibitors; 150,000 compounds, 4.3% hits; active = well fitted inhibition curve with a large enough effect, not every such curve was filed as active; inconclusive = small, poorly fitted or top-dose-only effect, or another doubt; inactive = no such curve, though single readings can be large or run the other way; also: potency is read from the fitted curve at half-maximal effect; % is scaled to controls: 0 for no effect and ±100 for the full control effect
Target sequence (P15428 whole entry, looked up): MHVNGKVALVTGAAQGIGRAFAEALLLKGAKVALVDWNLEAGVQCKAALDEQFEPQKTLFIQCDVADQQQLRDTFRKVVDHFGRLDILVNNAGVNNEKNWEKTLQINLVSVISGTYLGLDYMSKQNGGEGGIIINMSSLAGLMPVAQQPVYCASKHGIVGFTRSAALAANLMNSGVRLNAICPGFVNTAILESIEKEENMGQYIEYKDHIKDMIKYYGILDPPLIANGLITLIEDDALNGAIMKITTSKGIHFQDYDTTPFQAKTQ
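NADH formation kinetics: reaction with 30 uM PGE2 and 1 mM NAD+ (final), 20 nM enzyme, Tris-HCl pH 8 with Tween 20, after 15 min compound preincubation at room temperature. Fluorescence change, last versus first of five reads.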
HTT cytoprotect – cytoprotection in Huntington HTT-Q103 PC12 cell model | PC12 HTT-Q103 induced, cytoprotection, ATP luminescence, 40 h | Potency, µM (doses to about 56.4 µM), inactives show cytoprotection (ATP increase), hits mostly activators | 230,000 compounds, 0.14% hits; also: potency is read from the fitted curve at half-maximal effect; % of control where 0% means no effect; nearly all actives have a fitted effect of over 45% in size
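Huntington model: PC12 line, ecdysone-inducible HTTQ103 exon1–GFP, tebufenozide 100 nM. Test articles in a dose series. Endpoint luminescence from cellular ATP.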
CBFb RUNX1 block – blocks binding between human CBF-beta and RUNX1. Potency, µM (titrated, usually from 59.8 µM), for inactives: at the highest dose activity, negative = inhibition, most hits filed as inhibitors. AlphaScreen CBFb-His/RUNX1-biotin binding, biochemical. 230,000 tested, under 10 active. Q01196+Q13951; also: % of control where 0% means no effect
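Inhibition was taken as any reduction in AlphaScreen signal from the CBF-beta–RUNX1 pair (His and biotin tags, 30 nM each), measured after compound (15 min) and bead (90 min) incubations at room temperature.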
* hit, by the source's call; ? = inconclusive; / = no result given; [ ] = dose if it differs, or a comment. In the library only some 9.8% were active in any assay of this set; here they are far more common. Unless noted, calls follow the shape of the dose curve; as a rule, active = well fitted curve in the direction sought with a large enough effect; inconclusive = small, poorly fitted or top-dose-only effect, or another doubt; inactive = no such curve, though single readings can be large; an effect the other way counts as inactive or inconclusive.

SMILES | JMJD2E inh | HttQ103 aggreg | ALDH1A1 block | HPGD block | HTT cytoprotect | CBFb RUNX1 block
COc1cccc(-n2nc(-c3ccnn3-c3ccc(C)cc3)c(=O)n(C)c2=O)c1 | -5% | -10% | 40µM* | -24% | -16% | -3%
CCCC/C(C)=N/NC(=O)c1cn(-c2ccccc2)nc1-c1ccccc1 | -24% | 21% | 0.56µM* | -27% | 5%[10 µM] | 1%
Cc1cc(Nc2ccccc2Br)n2nc(C)nc2n1 | -4% | -3% | 3% | ? | -12% | 11%[2.36 µM]
CC(COc1ccccc1)N1CCC(CO)(Cc2ccccc2)CC1 (stereo not given) | 0% | -5% | 2% | / | -31% | 6%
COc1ccc(C(=O)NCCCN2CCCC2=O)cc1 | 8% | 11% | -1% | -12% | 23% | 2%
O=C(NCc1ccccc1)C1CC(=O)N(c2ccc(OCC(=O)N3CCCC3)cc2)C1 (stereo not given) | 10% | 7% | 10% | -12% | 16%[10 µM] | -1%
O=C(c1ccco1)n1nc(-c2ccco2)nc1SCc1ccccc1 | -6% | -12% | -5% | ? | -54% | 4%
COc1cccc(CN(CC2CCCO2)S(=O)(=O)c2ccc(S(=O)(=O)N(C)C)cc2)c1 (stereo not given) | 9% | 6% | 2.8µM* | -13% | -52%[10 µM] | 2%
COCC(=O)Nc1ccc2nc3n(c(=O)c2c1)CCCCC3 | -12% | -10%[9.22 µM] | / | / | 14%[10 µM] | 7%
Nc1ncnc(Nc2ccc(S(N)(=O)=O)cc2)n1 | 7% | 4%[9.22 µM] | -3% | / | 16%[10 µM] | -2%
COc1ccc([N+](=O)[O-])cc1CSc1nnc(NC(C)=O)s1 | 8% | -3% | 9% | / | -47% | 3%
CCCCc1nc2c(c3c1C[C@H](C)OC3)CN(S(=O)(=O)c1ccc(NC(C)=O)cc1)CC2 | 3%[11.4 µM] | / | 5%[13.5 µM] | -2% | -6%[10 µM] | 15%[13.1 µM]
Cc1noc(NS(=O)(=O)c2ccc(NC(=O)COc3ccccc3)cc2)c1C | -1% | -11% | 14% | 0% | 11% | -2%
COC(=O)c1c(NC(=O)CSc2ncnc3[nH]ncc23)sc2c1CCC2 | -12% | 16% | 14µM* | / | -18% | 2%
Cc1c(N=NC2=C(O)CC(C)(C)CC2=O)c(=O)n(-c2ccccc2)n1C | ? | -15%[9.22 µM] | 10µM* | / | 0%[10 µM] | -14%
CC1CC(C)CN(S(=O)(=O)c2ccc(C(=O)Nc3nnc(-c4cccs4)o3)cc2)C1 (stereo not given) | ? | 7.9µM* | 2% | -9% | -71% | -2%
CSc1nc(Oc2ccc3ccccc3c2)c2ccccc2n1 | ? | 10µM* | ? | ? | -24%[10 µM] | 2%
O=C(NNC(=S)Nc1ccc(Cl)cc1)c1cccs1 | -12% | 7%[9.22 µM] | 11µM* | / | 10%[10 µM] | -5%
Cc1ccccc1-c1cc2c(nn1)-c1ccccc1C2=O | ? | 25µM* | 25µM* | ? | -123% | -6%
O=C1C2=CC[C@H]3C(=O)N(Cc4ccc5c(c4)OCO5)C(=O)[C@@H]3[C@@H]2[C@H](O)[C@@H]2O[C@H]12 | / | / | 3%[13.5 µM] | / | ? | -19%[13.1 µM]
COCCNC(=O)c1c(N)sc2c1CCCC2 | ? | 5% | ? | ? | 0% | -7%
COC(=O)C1CCN(Cc2ccc(C)cc2)CC1 | -1% | 4% | 6% | 2% | 9% | -1%
CCNC(=O)c1sc(=S)n(-c2ccc(C)cc2)c1N | -1% | -14% | 13µM* | 35µM* | -5% | -1%
N#Cc1ccccc1Sc1ccccc1C(=O)OCC(=O)NC12CC3CC(CC(C3)C1)C2 | 3% | 2% | -5% | 13µM* | 19%[10 µM] | 6%
C[N+]1(CCC[N+]2(C)C[C@H]3[C@H](C2)[C@H]2C=C[C@@H]3CC2)CCOCC1 (stereo not given in full) | / | / | 7%[13.5 µM] | 3.2µM* | -14%[10 µM] | /
SMILES | JMJD2E inh | HttQ103 aggreg | ALDH1A1 block | HPGD block | HTT cytoprotect | CBFb RUNX1 block
COc1ccc(NC(=O)Nc2sc(=S)n(C)c2C)cc1 | 1% | / | 16µM* | / | / | 3%
CCN1C(=O)C(NC(C)=O)c2cc(Br)ccc21 (stereo not given) | -5% | -1% | ? | 1% | -5% | -1%
CCOc1ccc(N=Nc2c(=O)[nH]n3c(=O)c4c([nH]c23)CCCC4)cc1 | ? | ? | 4% | ? | / | -10%
Cc1nn(Cc2ccccc2)c(Cl)c1/C=C/C(=O)OC(C)C(=O)N1CCCC1 (stereo not given) | -18% | 32% | ? | / | -2%[10 µM] | -7%
CN(C)CC(C)(C)CNS(=O)(=O)c1cccc2nsnc12 | -2% | 9% | 8% | -15% | / | 11%
O=S(=O)(c1cccc(F)c1)N1CCN(C(=S)NCc2ccccc2)CC1 | -15% | -6%[9.22 µM] | 14µM* | / | 9%[10 µM] | -9%
Cc1ccc(CN2CCN(Cc3ccc4c(c3)OCCO4)CC2CCO)cc1 (stereo not given) | -3% | 12%[9.22 µM] | 15% | / | 11%[10 µM] | 3%
COc1cccc(C2c3c(oc4ccccc4c3=O)C(=O)N2CCCN2CCOCC2)c1 (stereo not given) | -25% | 7% | ? | -11% | 0% | 5%[2.36 µM]
CCCNC(=O)Nc1nnc(C2CC2)s1 | 3% | -7%[9.22 µM] | -6% | / | 3%[10 µM] | 9%
Cn1c(-c2ccc(F)cc2)cnc1NCc1ccc(F)cc1 | ? | ? | ? | ? | 11% | -3%
CCOC(=O)Cc1nn(Cc2nc(-c3ccc(C)cc3)cs2)c(=O)c2ccccc12 | -19% | -20%[9.22 µM] | 0% | / | -10%[10 µM] | 0%
COc1ccc(-n2c(O)c(Cc3ccccc3)c(=O)n3nc(-c4ccccc4)c(=O)cc23)cc1 | -7% | -13% | 0% | -16% | 3%[10 µM] | 7%
CCOC(=O)c1cc(-c2ccc(/C=C3/C(=O)NC(=O)C(C#N)=C3C)o2)ccc1Cl | ? | 11% | 8.9µM* | 22µM* | -15% | -23%
CCOc1ccc(C(=S)NC2CCCCC2)cc1OC | -3% | 2% | 40µM* | 20µM* | -41% | 1%
COc1ccc(N2C(=O)CC(N3CCN(S(=O)(=O)c4c(F)cccc4F)CC3)C2=O)cc1OC (stereo not given) | -1% | -15% | 14µM* | -17% | 1% | -3%
CCN(C(=O)COc1cc(=O)n(CC)c2ccccc12)c1cccc(Cl)c1 | -8% | 9% | 6.3µM* | -3% | 5% | -1%
O=C(O)[C@@H](O)[C@@H](O)[C@@H](O[C@H]1O[C@@H](CO)[C@@H](O)[C@@H](O)[C@@H]1O)[C@@H](O)CO | 4%[25.5 µM] | / | 10%[20.9 µM] | -1% | -53%[17.1 µM] | 2%[21.7 µM]
O=C(NC1CCCCCC1)c1cccs1 | -10% | 6% | ? | 25µM* | -9%[10 µM] | -1%
CC(C)NS(=O)(=O)c1ccc(OCC(=O)NC(C)c2ccccc2)cc1 (stereo not given) | -2% | 8% | 37% | / | -1%[10 µM] | 0%
